# Values joined by “and” are separate entries in the source; they are usually repeats but may differ in a detail not shown here. Equal values may be shown once. This is part of a sample that, as a whole, favours compounds with a hit. Of some 79,000 tested, about 15% had one in any assay. Some structures have more than one record in an assay (separate samples or runs), and their calls can disagree. Active and inactive are the calls of the source. Cut-off read from the data, not from the text of the source: active = growth inhibition above about 70%; inactive = the rest.
# Assays:
# [1] = NCI Yeast Anticancer Drug Screen. Data for the rad50 strain (AID 155);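 note: 0% = growth of vehicle-only cultures of the same strain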; conditions: S. cerevisiae rad50 strain growth inhibition, stronger effect = higher value
# Procedure, shortened: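 A DNA repair-deficient yeast mutant serves as the test organism; compound-induced growth inhibition is calculated against vehicle-treated cells.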
# [2] = NCI Yeast Anticancer Drug Screen. Data for the mec2-1 strain (AID 157); conditions: S. cerevisiae mec2-1 strain, stronger effect = higher value
# Procedure, shortened: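 Strain: mec2-1 (DNA repair/cell cycle alteration). Compound exposure, then growth measured; inhibition expressed relative to vehicle.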
# [3] = NCI Yeast Anticancer Drug Screen. Data for the sgs1 mgt1 strain (AID 161);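 note: 0% = growth of cultures given vehicle only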; conditions: S. cerevisiae sgs1 mgt1 strain, stronger effect = higher value
# Procedure, shortened: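 Mutant yeast exposed to compound; growth scored against vehicle-only wells.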
# [4] = NCI Yeast Anticancer Drug Screen. Data for the cln2 rad14 strain (AID 165);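 note: 0% = growth equal to vehicle treated cultures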; conditions: S. cerevisiae cln2 rad14 strain, stronger effect = higher value
# Procedure, shortened: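 Compounds are applied to the cln2 rad14 yeast strain, and growth is then compared with that of vehicle-treated cultures to give inhibition.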
# [5] = NCI Yeast Anticancer Drug Screen. Data for the bub3 strain (AID 167); conditions: S. cerevisiae bub3 mutant strain, stronger effect = higher value
# Procedure, shortened: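 Inhibition values come from growth of compound-treated mutant yeast normalised to vehicle-treated controls.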
# [6] = NCI Yeast Anticancer Drug Screen. Data for the mlh1 rad18 strain (AID 175); conditions: S. cerevisiae mlh1 rad18 strain growth inhibition, stronger effect = higher value
# Procedure, shortened: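 Read-out is yeast growth inhibition, calculated against vehicle-only controls. The compound was applied to a strain engineered with DNA damage repair alterations.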
# [7] = at 5.0 µM (retest, dose inferred, filed as 0.5)
# [8] = at 50.0 µM (retest, dose inferred, filed as 5.0)
Structure (SMILES),"growth inhibition [1, 7]","growth inhibition [1, 8]",growth inhibition ([1]; at 50.0 µM),"growth inhibition [2, 7]","growth inhibition [2, 8]",growth inhibition ([2]; at 50.0 µM),"growth inhibition [3, 7]","growth inhibition [3, 8]",growth inhibition ([3]; at 50.0 µM),"growth inhibition [4, 7]","growth inhibition [4, 8]",growth inhibition ([4]; at 50.0 µM),"growth inhibition [5, 7]","growth inhibition [5, 8]",growth inhibition ([5]; at 50.0 µM),"growth inhibition [6, 7]","growth inhibition [6, 8]",growth inhibition ([6]; at 50.0 µM)
O=[N+]([O-])C(Br)(Br)CCC(Br)(Br)[N+](=O)[O-],99% (active),99% (active),99.5% (active),99% (active),100% (active),99.8% (active),99% (active),99% (active),52.4% (inactive),100% (active),99% (active),81.3% (active),100% (active),100% (active),99.7% (active),99% (active),99% (active),99.5% (active)
O=C1C=CC(=O)N1c1cccc2ccccc12 (tested in a mixture with another compound),-1% (inactive),1% (inactive),10.3% (inactive),-39% (inactive),-1% (inactive),2.7% (inactive),0% (inactive),2% (inactive),9.1% (inactive),-1% (inactive),3% (inactive),15.8% (inactive),-8% (inactive),-5% (inactive),61% (inactive),-1% (inactive),-1% (inactive),12.2% (inactive)
NC(=O)/C=C/C(=O)O (tested in a mixture with another compound),0% (inactive),1% (inactive),-5.5% (inactive),2% (inactive),-1% (inactive),66.5% (inactive),0% (inactive),3% (inactive),7.2% (inactive),1% (inactive),1% (inactive),23.1% (inactive),-7% (inactive),-4% (inactive),95.7% (active),-1% (inactive),2% (inactive),17.5% (inactive)
Cc1cccc(OCC(O)CN2CC2)c1 (stereo unspecified),2% (inactive),64% (inactive),87.4% (active),4% (inactive),52% (inactive),89.8% (active),4% (inactive),78% (active),89.4% (active),4% (inactive),34% (inactive),87.8% (active),-1% (inactive),34% (inactive),87.8% (active),2% (inactive),95% (active),88.5% (active)
O=c1oc2ccccc2c(O)c1C(c1ccc(/C=C/c2ccccc2)cc1)c1c(O)c2ccccc2oc1=O,13% (inactive),97% (active),87.2% (active),36% (inactive),98% (active),90% (active),26% (inactive),95% (active),81.7% (active),54% (inactive),95% (active),77.5% (active),52% (inactive),97% (active),76.7% (active),7% (inactive),98% (active),91.3% (active)
CCCCS.[Hg],99% (active),94% (active),98.9% (active),99% (active),96% (active),99% (active),99% (active),94% (active),99.1% (active),97% (active),93% (active),98.7% (active),99% (active),93% (active),98.8% (active),99% (active),94% (active),99.2% (active)
CC(=O)[O][Hg][c]1cc2c(cc1O)Cc1cc([N+](=O)[O-])ccc1-2,95% (active),98% (active),93.5% (active),99% (active),99% (active),98% (active),99% (active),99% (active),86.2% (active),76% (active),98% (active),94.1% (active),99% (active),98% (active),97.6% (active),99% (active),99% (active),96.5% (active)
CC(Cl)CN(C)C (stereo unspecified),24% (inactive),74% (active),75.3% (active) and 30.4% (inactive),-5% (inactive),13% (inactive),1.1% (inactive) and -17.4% (inactive),25% (inactive),57% (inactive),54.5% (inactive) and 33.9% (inactive),-1% (inactive),3% (inactive),-55.5% (inactive) and 7.95% (inactive),-8% (inactive),-10% (inactive),-20.4% (inactive) and -16.6% (inactive),11% (inactive),37% (inactive),57% (inactive) and 18.3% (inactive)
COc1cc(Br)cc(/C=C(\C)[N+](=O)[O-])c1O,11% (inactive),96% (active),99.5% (active),7% (inactive),95% (active),99.8% (active),18% (inactive),97% (active),99.8% (active),-5% (inactive),94% (active),99.5% (active),-1% (inactive),97% (active),99.7% (active),9% (inactive),97% (active),99.7% (active)
O=C1C(=O)c2cccc3cccc1c23,8% (inactive),79% (active),64.2% (inactive),8% (inactive),51% (inactive),30.4% (inactive),3% (inactive),34% (inactive),21.1% (inactive),6% (inactive),50% (inactive),-3.15% (inactive),13% (inactive),82% (active),13.2% (inactive),1% (inactive),63% (inactive),22.9% (inactive)
O=C(CBr)Nc1ccccc1Cl,19% (inactive),99% (active),99.3% (active),-3% (inactive),99% (active),99.5% (active),40% (inactive),98% (active),99.1% (active),20% (inactive),99% (active),98.5% (active),23% (inactive),99% (active),99.5% (active),18% (inactive),99% (active),99.2% (active)
CC(=O)OC1CCC2(C)C(CCC3C4=CCC(C5=CC(=O)OC5)C4(C)CCC32)C1 (stereo unspecified),3% (inactive),-33% (inactive),82.8% (active),-1% (inactive),14% (inactive),81.8% (active),5% (inactive),55% (inactive),91.3% (active),12% (inactive),11% (inactive),65.3% (inactive),0% (inactive),4% (inactive),67.5% (inactive),3% (inactive),-8% (inactive),77.8% (active)
Nc1ccc(Cl)cc1C(=O)c1ccccc1Cl,-3% (inactive),99% (active),97.4% (active),-3% (inactive),99% (active),97.2% (active),-2% (inactive),99% (active),97.5% (active),-9% (inactive),98% (active),80.8% (active),-12% (inactive),99% (active),87.5% (active),-1% (inactive),99% (active),96.8% (active)
Oc1cc(Cl)c(Cl)cc1Cl,30% (inactive),98% (active),98.5% (active) and 53% (inactive),12% (inactive),99% (active),98.8% (active) and 98.6% (active),17% (inactive),99% (active),99.1% (active) and -3.1% (inactive),0% (inactive),99% (active),97.5% (active) and 96.4% (active),-2% (inactive),99% (active),98.1% (active) and 97.2% (active),18% (inactive),100% (active),98.8% (active) and 52.5% (inactive)
Cc1oc2c([N+](=O)[O-])cccc2c1[N+](=O)[O-],98% (active),98% (active),99.5% (active),99% (active),99% (active),99.8% (active),99% (active),98% (active),99.6% (active),98% (active),98% (active),98.8% (active),99% (active),99% (active),52.2% (inactive),98% (active),98% (active),99.7% (active)
C[Si]1(C)CCCCC2(C1)C(=O)NC(=O)NC2=O,0% (inactive),17% (inactive),16.4% (inactive),4% (inactive),20% (inactive),2.6% (inactive),-1% (inactive),58% (inactive),51% (inactive),-3% (inactive),5% (inactive),16.5% (inactive),-5% (inactive),13% (inactive),10.8% (inactive),-17% (inactive),3% (inactive),8.5% (inactive)
O=[N+]([O-])c1cc([N+](=O)[O-])c(Cl)cc1F,99% (active),99% (active),81% (active),99% (active),99% (active),59.7% (inactive),99% (active),99% (active),78.2% (active),98% (active),99% (active),-3.25% (inactive),99% (active),99% (active),87.5% (active),99% (active),99% (active),98.6% (active)

# Reference: PubChem BioAssay (NCI)
